# In the OligoGym collection:
# Target: ACAD10
# Experiment: pooled miR-30 sensor sort-seq; sequence = guide strand
# Conditions: shRNA
# Also: reference of the scale not given here.
row,Sequence,sensor-assay potency score (higher = more potent)
1,TAATCCTGAACTCCCTCTCTAT,-1.27
2,TTGAGGTCTTCGATCAGTGGGG,-0.0648
3,TATGACATAGAAGCTGTCCTCC,1.02
4,TTTCAGAGCAAAGTCTCCCAAA,-1.07
5,TTTCTCCTTGAGGTCTTCGATC,-1.58

# Target: ACAP2
# Experiment: as above
# Conditions: shRNA
row,Sequence,sensor-assay potency score (higher = more potent)
1,TGATTGAAGAACATTAATCTGA,0.0917
2,TAATCTGAAGCACATAATCGAG,-1.42
3,TAAATCTAGACTGAACTTCTGT,0.683
4,TATATTCTAACTTAGAATCATC,-0.946
5,TACTTCTGACTGAACTTTGGGC,0.208
6,TAACTTAGAATCATCACTGGAG,0.563
7,TTTAGCTGTATACATTAGGGGG,-0.7
8,TTTGGTTGACATTAGCACCATT,-0.325
9,TTTAACAAAGTTCTGAAGCTGT,0.177
10,TTATTCTGTATTGAAAACCAGC,-0.889
11,TATCCTTCCATAACTATGCCAT,-0.0646
12,TTTAGGATTTCTGATCTCCTTT,-0.154

# Target: ACBD3
# Experiment: as above
# Conditions: shRNA
row,Sequence,sensor-assay potency score (higher = more potent)
1,TTGAAGTCTTTGATCTGAGGTC,-0.0448
2,TATTACTTGGTACAGTTGCATT,-1.49
3,TTTCTCTTCACAACCGATGTTT,-0.314
4,TTCTTTTGGTCCATTCTCCAGG,-0.756
5,TTAAATGTCATCTTCTGCCCAA,0.233
6,TAAAGCTGCCATTATCTGCTGC,-0.101
7,TCTTCTTCTATCCGTCTCCTTT,-0.731
8,TTTTTCTTTGAAGAAGCGCAGT,-0.812
9,TAACTGACATCATATTACTTGG,-0.575
10,TTAACTGACATCATATTACTTG,0.151
11,TAGTAGACTGATTTTGACCGCC,0.374
12,TTGCTGTGCAAGCTGGACTTGA,-0.769

# Target: ACCN2
# Experiment: as above
# Conditions: shRNA
row,Sequence,sensor-assay potency score (higher = more potent)
1,ATAGCGTGTGAAGACCACCTTG,-0.485
2,TTCATCCTGACTATGGATCTGC,0.145
3,TTTGTCCTGCAGTATCTCCAGC,-1.1
4,TGGATCTGCACTTTGATGCCTG,-0.178
5,TTGGCTAAAGCGGAACTCGTTG,-0.0624
6,TTGAAGTCTTCAGCGCTGCAGA,-0.498
7,TGAACTTATAGGTATCAGGATG,-1.02
8,TTTTCATCTGCCATCTGTGTGT,0.238
9,TCAGATTTGTTGAACTTCTTGG,1.11
10,TGAACGTGTAGCACTTTCCATA,-0.947
11,TTTGCTGGGGATCTTGACCATG,-1.14
